This passage reports Potency results from PubChem BioAssay AID588342 (National Center for Advancing Translational Sciences (NCATS), 2011).

The campaign covered roughly 360,000 compounds. About 25,000 (6.9%) were called active. Where a call stands in place of a potency, no number is given. About 9% were inconclusive and are not listed. Calls follow the shape of the dose curve; as a rule, active = well fitted inhibition curve with a large enough effect; inconclusive = small, poorly fitted or top-dose-only effect; inactive = flat fitted curve, though single readings scatter. Many of the other results were omitted from the sample, so actives are more common in it than they were.
Potency is read from the fitted curve at half-maximal effect.

The target of the test is Luciferin 4-monooxygenase (Photinus pyralis) (UniProt P08659). Description: qHTS profiling assay for firefly luciferase inhibitor/activator using purifed enzyme and Km concentrations of substrates (counterscreen for miR-21 project). Also: nearly all actives have a fitted effect of over 55% in size. Conditions: purified FLuc, luminescence inhibition; series mostly up to 57.5 µM. Summed up: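 Biochemical qHTS of compounds, final roughly 60 µM downward over six points, against 10 nM purified firefly luciferase using Km concentrations of substrates (10 uM D-luciferin, 10 uM ATP) in Tris acetate pH 7.5 buffer; luminescence output.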
Sequence of Luciferin 4-monooxygenase (Photinus pyralis) (P08659 whole entry, looked up): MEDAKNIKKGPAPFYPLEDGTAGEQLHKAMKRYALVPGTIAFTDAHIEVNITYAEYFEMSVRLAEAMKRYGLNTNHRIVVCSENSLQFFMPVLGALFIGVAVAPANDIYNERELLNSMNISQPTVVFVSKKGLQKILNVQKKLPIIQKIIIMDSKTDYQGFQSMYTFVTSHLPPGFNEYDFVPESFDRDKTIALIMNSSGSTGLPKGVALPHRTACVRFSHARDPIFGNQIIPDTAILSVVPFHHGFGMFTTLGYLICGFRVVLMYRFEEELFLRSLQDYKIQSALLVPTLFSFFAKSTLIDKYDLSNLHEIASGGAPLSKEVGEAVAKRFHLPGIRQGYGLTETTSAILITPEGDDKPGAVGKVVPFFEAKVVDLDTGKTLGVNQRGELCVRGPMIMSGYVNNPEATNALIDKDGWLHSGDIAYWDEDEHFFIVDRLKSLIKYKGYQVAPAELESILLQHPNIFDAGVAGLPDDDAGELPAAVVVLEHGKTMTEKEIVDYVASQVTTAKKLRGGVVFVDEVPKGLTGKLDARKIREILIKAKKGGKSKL
In general terms: In qHTS, concentration-response curves come from the screen itself.
Turning to `O=C(c1cc(-c2ccc(F)cc2)on1)N1CCN(c2ccc(F)cc2)CC1`, the Potency entry is “inactive”.
The same measure for `Cc1ccc2c(c1)c1ncn(Cc3ccc(F)cc3)c(=O)c1n2C`: “inactive”; for `CC1=NN(Cc2ccccc2)C(=O)/C1=C/c1ccc(N(C)C)cc1`: 6.75 µM (active); for `COCCN(Cc1ccccc1)C(=O)Cc1ccc(S(=O)(=O)N2CCOCC2)s1`: “inactive”.
In the case of `COc1ccc(C)cc1N(C)C(=O)c1c(C)oc2ncnc(N3CCOCC3)c12`, the Potency result was “inactive”.
On to `CCCn1nc(C(=O)OCc2nc(N)nc(Nc3ccccc3C)n2)c2ccccc2c1=O`, for which the Potency result is “inactive”.
The same measure for `COc1ccc(C2C(=O)N(C3CCCCC3)CC(=O)N2Cc2ccccc2Cl)cc1OC` (stereo not drawn): “inactive”.
Regarding `Cc1ccccc1C1=N/C(=C/c2cccnc2)C(=O)O1`, the Potency is 8.49 µM (active).
On to `COc1ccc(C2COC(=O)C2=N)c(NC(=O)c2ccccc2)c1` (stereo not drawn), for which the Potency entry is “inactive”.
Turning to `CC(C)(C)OC(=O)NCCCCCNC(=O)c1[nH]cnc1C(=O)Nc1nccs1`, the Potency entry is “inactive”.
Turning to `O=C(CCc1ccccc1F)N1CCN(c2ccccc2)CC1`, the Potency entry was “inactive”.
Turning to `Cc1nn(CC(=O)Nc2ccc(C#N)cc2)c(C)c1[N+](=O)[O-]`, the Potency result is “inactive”.
The same measure for `COc1ccc(CNC(=O)C(C)n2nc(C)c3c(C)n(-c4ccccc4)nc3c2=O)c(OC)c1` (stereo not drawn): “inactive”.
For `O=C(CSCc1cnn(-c2ccccc2)c1-n1cccc1)NCc1ccc(Cl)cc1`, the Potency result is “inactive”.
Consider `COc1ccc(CN2C(=O)C(NC(=O)c3cccc(C)c3)(C(F)(F)F)N=C2c2ccccc2)cc1` (stereo not drawn), for which the Potency entry was “inactive”.
As for `Cc1ccc(NC(=O)CSCC(=O)NC2CCCCC2)cc1`, the Potency entry is “inactive”.
For the molecule `Cc1[nH]nc(-c2ccc(OCc3cnn(-c4ccccc4)c3)cc2O)c1Oc1ccc(Cl)cc1`, the Potency entry is “inactive”.
The same measure for `Cc1ccc(CNC(=O)CSc2c(C)cnc3c2c(=O)n(C)c(=O)n3C)cc1`: “inactive”.
`O=[N+]([O-])c1cc(S(=O)(=O)NCCc2ccccn2)ccc1Cl`: the Potency result was “inactive”.
In the case of `Cc1ccc(C(=O)CSc2nc(-c3ccccc3)nc3c2CCCC3)c(C)c1`, the Potency entry was “inactive”.
As for `CCOc1ccc(NC(=O)CN(C)C(=O)Cc2sc(C)nc2-c2ccc(F)cc2)cc1OCC`, the Potency result is “inactive”.
In the case of `COc1ccc(COC(=O)c2n[nH]c3ccccc23)cc1F`, the Potency is 19 µM (active).
The same measure for `CN(C(=O)CSc1nc(C2CC2)nc2ccccc12)c1nc(-c2ccccc2)cs1`: “inactive”.
The same measure for `CCCC(=O)Nc1ccc2oc(-c3ccc(O)c(Br)c3)nc2c1`: 2.39 µM (active); for `Cc1ccc2nc(-c3ccncc3)cc(C(=O)Nc3ccc(OC(F)F)cc3)c2c1`: “inactive”.
For `COc1ccc2c(c1)c(N1CCCC1=O)c(C(=O)Nc1ccccc1C(F)(F)F)n2C` the value was “inactive”.
As for `COc1cc(C(=O)N2C(=O)c3cccc(N)c3C2=O)cc(OC)c1OC`, the Potency result was “inactive”.
For `Cn1c(CC(=O)NNC(=O)c2ccccc2F)nc2ccccc21` the value was “inactive”.
In the case of `Cc1nc2ccccn2c(=O)c1NC(=O)c1cccs1`, the Potency result was “inactive”.
The same measure for `COc1ccc2c(c1)C(c1cccs1)=NNC(c1cccnc1)=N2`: “inactive”; for `CCS(=O)(=O)N1Cc2ccccc2CC1C(=O)Nc1nc2ccc(F)cc2s1` (stereo not drawn): 15.1 µM (active); for `CC(C)CC(=O)N1CCN(Cc2ccccc2Br)CC1`: “inactive”.
For `CCN(CC)CCNC(=O)c1cc2c(=O)oc3ccc(C)cc3c2s1` the value was “inactive”.
On to `COc1cccc(C(=O)Nc2ccc(NC(=O)c3ccco3)cn2)c1`, for which the Potency is 21.3 µM (active).
For the molecule `O=C(O)/C=C/C(=O)NNc1ccc([N+](=O)[O-])cc1`, the Potency entry was “inactive”.
The same measure for `Cc1ccc(C)c(Oc2c(C(F)(F)F)oc3c(CN4CCN(C)CC4)c(O)ccc3c2=O)c1`: “inactive”; for `CCOc1ccc(/C=N/NC(=O)CSc2ccccn2)cc1O`: “inactive”.
For `CSc1ccc(C2c3c(oc4ccccc4c3=O)C(=O)N2CCCN2CCOCC2)cc1` (stereo not drawn) the value was “inactive”.
`O=C(c1ccco1)N1CCN(C(=O)c2ccc(COc3ccc(F)cc3)o2)CC1`: the Potency result was “inactive”.
The same measure for `CCCNC(=O)Nc1ccccc1C(=O)Nc1ccc(OC)cc1`: “inactive”; for `O=C(CC(NCc1cccnc1)C(=O)O)Nc1ccc(O)cc1` (stereo not drawn): “inactive”; for `COc1ccc(NC(=O)CCNS(=O)(=O)c2ccc3c(c2)CCCC(=O)N3)cc1Cl`: “inactive”.
With `COCCCNC(=O)c1c(NC(=O)c2cc(=O)c3cc(C)c(C)cc3o2)sc2c1CCCC2`, the Potency entry is “inactive”.
Consider `O=c1c2ccccc2n(Cc2cccc(Cl)c2)c(=O)n1Cc1ccccc1`, for which the Potency result is “inactive”.
Take `CC(C)(C)c1cc(=O)n2c(nc3ccccc32)[nH]1`: the Potency is 21.3 µM (active).
Turning to `Oc1ccc(/C=N/Nc2nc(-c3ccccc3F)nc3ccccc23)c(O)c1`, the Potency is 10.7 µM (active).
The same measure for `COc1ccc(-c2cc(-c3nc(-c4cc(OC)c(OC)c(OC)c4)no3)[nH]n2)c(OC)c1`: “inactive”; for `N#Cc1ccccc1Cn1cnc2nc3c(cc2c1=O)CCCC3`: “inactive”.
With `CCc1cc(CNC(=O)CC2C(=O)NCCN2CC2CCCCC2)on1` (stereo not drawn), the Potency entry is “inactive”.
For `COc1ccc(C)cc1-n1c(-c2ccc(C)cc2)cc2c1CC(C)(C)CC2=O` the value was “inactive”; for `CCNC(=O)Cn1nc(C)n2c(cc3c(OC)cccc32)c1=O`, “inactive”.
In the case of `O=C1c2ccccc2C(=O)N1CCCc1nc(-c2ccccc2)no1`, the Potency result is “inactive”.
As to `O=C1CC2(CCN(C(=O)COc3ccc(F)cc3)CC2)Oc2ccccc21`, the Potency entry is “inactive”.
Regarding `O=C(Nc1ccc2oc(-c3ccc4ccccc4c3)nc2c1)c1cccs1`, the Potency was 5.36 µM (active).
Turning to `Cc1nc(SCC(=O)Nc2ccc(C(=O)O)cc2)n[nH]1`, the Potency entry is “inactive”.
With `COc1ccc(NC(=O)c2sc(N)nc2-c2ccccc2)cc1`, the Potency result is “inactive”.
In the case of `CCCN1CCN(CCCNC(=O)c2ccc3nc(Cc4ccccc4)oc3c2)CC1`, the Potency result is “inactive”.
Regarding `O=C(COc1ccccc1Cl)Nc1ccccc1C(=O)NC1CC1`, the Potency entry was “inactive”.
For `Cc1nc(-c2ccccc2)sc1-c1nc(-c2ccccc2)ncc1S(=O)(=O)c1ccccc1` the value was “inactive”; for `COc1ccc(C=C(C#N)C#N)c(CSc2ccccn2)c1`, “inactive”.
The same measure for `COc1ccc(/C=C/C(=O)c2ccc(OC)cc2O)cc1`: 7.57 µM (active); for `CCCCc1ccc(NC(=O)CN2C(=O)NC(Cc3ccccc3)C2=O)cc1` (stereo not drawn): “inactive”; for `O=C(Nc1cccc(C(=O)N2CCCC2)c1)c1ccccc1`: “inactive”.
For `Cn1nnc2cc(C(=O)NCCC3=CCCCC3)ccc21`, the Potency was 5.36 µM (active).
On to `COc1cccc(CNC(=O)c2n[nH]c3ccccc23)c1`, for which the Potency is 26.9 µM (active).
For `O=C(/C=C/c1ccccc1Cl)Nc1ccc(S(=O)(=O)Nc2ncccn2)cc1` the value was 13.5 µM (active); for `OC1CCCN(c2ncnc3c2nnn3Cc2c(F)cccc2Cl)C1` (stereo not drawn), “inactive”; for `CS(=O)(=O)N1CCc2nc(-c3ccccc3)sc2C1`, 9.53 µM (active).
For the molecule `CC(C)c1csc(CN2CCC(CO)(Cc3ccccc3)CC2)n1`, the Potency is 6.75 µM (active).
Turning to `COc1ccc2c(Sc3ccc(C)cc3)c(C(=O)NC(C)c3ccccc3)[nH]c2c1` (stereo not drawn), the Potency entry is “inactive”.
The same measure for `Cc1sc2nc(CC(N)=O)[nH]c(=O)c2c1-c1ccccc1`: “inactive”; for `O=C(CN1CCN(C(=O)C2CCCO2)CC1)Nc1c(Cl)cccc1Cl` (stereo not drawn): “inactive”.
The same measure for `Cc1oc2ccc(O)c(CN3CCOCC3)c2c1C(=O)Nc1cccc(Cl)c1C`: “inactive”; for `O=C(/C=C/c1ccc(N2CCOCC2)cc1)c1ccccc1`: 0.953 µM (active).
For the molecule `COc1cc(OC)cc(C(=O)NNC(=O)CCOc2ccccc2OC)c1`, the Potency entry was “inactive”.
Take `CCOC(=O)C1CCCN(C(=O)c2ccc3c(c2)sc2nc(-c4ccc(CC)cc4)cn23)C1` (stereo not drawn): the Potency entry is “inactive”.
For `COc1ccccc1CNC(=O)COc1ccc(C)nc1[N+](=O)[O-]` the value was “inactive”; for `CCOc1ccc2nc(NC(=O)CSc3nc4c(c(=O)n(C)c(=O)n4C)n3CC)sc2c1`, “inactive”; for `CC1CN(C(=O)N2CCC(C(=O)NCc3ccco3)CC2)c2cc(Cl)ccc2O1` (stereo not drawn), “inactive”.
For `CC(C)Oc1ccc(/C=C(\NC(=O)/C=C/c2ccco2)C(=O)NCCc2nc3ccccc3[nH]2)cc1`, the Potency result is “inactive”.
As for `CCCC(=O)NC(=S)Nc1ccc(CN2CCOCC2)cc1`, the Potency entry is “inactive”.
For `Cn1cncc1COC(=O)c1ccc(Cl)cc1`, the Potency result was “inactive”.
In the case of `CCOc1ccc2c(c1)C(c1ccc(C)cc1)=NNC(c1ccc(C)cc1)=N2`, the Potency was 23.9 µM (active).
With `CCc1nonc1NC(=O)c1oc2ccc(Cl)cc2c1C`, the Potency result is “inactive”.
As for `COc1ccc2c(c1)CCc1c(C(=O)Nc3cc(C)ccc3O)noc1-2`, the Potency entry was “inactive”.
`COc1cc(/C=N/Nc2nc3ccccc3s2)ccc1O`: the Potency is 2.39 µM (active).
Regarding `CCCOc1cccc(C(=O)Nc2ccccc2C(=O)N2CCN(C)CC2)c1`, the Potency entry is “inactive”.
Turning to `O=C(Nc1nc2cc3c(cc2s1)OCCO3)c1cccc(S(=O)(=O)N2CCOCC2)c1`, the Potency was 7.57 µM (active).
For `O=C(CN(c1cc(C(F)(F)F)ccc1Cl)S(=O)(=O)c1ccccc1)NCc1cccnc1`, the Potency result is “inactive”.
Consider `Nc1ccc(C(=O)NCc2ccccc2)cc1`, for which the Potency result was “inactive”.
Regarding `Cc1cccc(NS(=O)(=O)c2ccc(C)c(C(=O)NCC(c3ccccc3)N(C)C)c2)c1` (stereo not drawn), the Potency result was “inactive”.
As for `CCOCCCNC(=O)c1cn(CC)c2ccc(S(=O)(=O)N3CCc4ccccc4C3)cc2c1=O`, the Potency result was “inactive”.
In the case of `CCOC(=O)Cc1csc(SCC(=O)Nc2ccc(C)cc2F)n1`, the Potency entry was “inactive”.
For `Cc1noc(C)c1CCC(=O)O`, the Potency entry is “inactive”.
`Cc1ccccc1NC(=O)Cn1c(=O)n(CC2CCC(C(=O)NCCc3ccccc3)CC2)c(=O)c2ccccc21` (stereo not drawn): the Potency result is “inactive”.
`CCN(CC)CCNc1ncnc2c1cnn2-c1cc(Cl)ccc1C`: the Potency result is “inactive”.
`CCOc1ccc(S(=O)(=O)NCCC(=O)NCC2CCCO2)cc1` (stereo not drawn): the Potency result was “inactive”.
As to `COc1cc(C(=O)Nc2ccc(-n3c(C)nc4ccccc4c3=O)cc2)cc(OC)c1OC`, the Potency result was “inactive”.
As for `Cc1c(C(=O)OCC(=O)N2CCCC2=O)oc2ccccc12`, the Potency was 16.9 µM (active).
`Cc1ccc(C)c(N2C(=O)N(Cc3c(F)cccc3Cl)c3ccccc3S2(=O)=O)c1`: the Potency entry is “inactive”.
Turning to `O=C(c1cccc([N+](=O)[O-])c1)N1CCN(Cc2ccccc2)CC1`, the Potency result is “inactive”.
Take `C/C(=N/Nc1nc(-c2ccccc2)c(CC(=O)O)s1)c1ccccc1`: the Potency is 5.36 µM (active).
Take `Cc1ccc(Cc2nc3ccccc3nc2SCC(=O)Nc2cccc(C(F)(F)F)c2)cc1`: the Potency result is “inactive”.
